IL-1B inflam inh: qHTS for Inhibitors of Inflammasome Signaling: IL-1-beta AlphaLISA Primary Screen | THP-1 LPS/ATP IL-1B secretion, AlphaLISA, 16 h; hits give low values | AID 743279, 2014 | 4.7% of 360,000 active | activity change, % at 57.5 µM; in the data active = activity change below about -50%; inconclusive = mostly about -30% to -49%
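Secreted IL-1B measured by AlphaLISA bead assay after 16 h compound exposure of THP-1 cells; compounds (final up to 57.5 uM) added 1 h before LPS (250 ng/mL) and ATP (1.25 mM) stimulation; lower signal means less secretion.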
DT40 TDP1 CPT: qHTS for Inhibitors of human tyrosyl-DNA phosphodiesterase 1 (TDP1): qHTS in cells in presence of CPT | Potency, µM (highest dose often 46.2 µM), inactives show at the highest dose activity change, negative = growth inhibition, most hits filed as inhibitors | chicken DT40 Tdp1-/-;hTDP1 cells + 20 nM CPT, ATP luminescence, 48 h | AID 686979, 2013 | 12% of 420,000 active; note: potency is the fitted concentration of half-maximal effect; nearly all actives have a fitted effect of over 55% in size
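Cell growth measured by CellTiter-Glo luminescence after a minimum 48 h, 37 C compound exposure with 20 nM CPT in Tdp1-knockout DT40 cells stably expressing hTDP1, seeded 400/well; qHTS titration format.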
DT40 TDP1 no CPT: qHTS for Inhibitors of human tyrosyl-DNA phosphodiesterase 1 (TDP1): qHTS in cells in absence of CPT | DT40 Tdp1-/- hTDP1 cells, no CPT, ATP luminescence, 48 h | Potency, µM (titrated, usually from 46.2 µM), for inactives: at the top dose activity change, negative = growth inhibition, actives largely listed as inhibitors | 15% of 420,000 active | AID 686978, 2013; note: potency is the fitted concentration of half-maximal effect; nearly all actives have a fitted effect of over 55% in size
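Cells were dispensed at 400 per well, compounds added by pin tool, plates incubated ≥48 hr at 37 °C, then CellTiter-Glo added for 30 min at room temperature before luminescence reading. Line: DT40 Tdp1-/- complemented with hTDP1; camptothecin omitted.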
HT1080NT lethal: qHTS for induction of synthetic lethality in tumor cells producing 2HG: qHTS for the HT-1080-NT fibrosarcoma cell line. HT-1080-NT fibrosarcoma viability, CellTiter-Glo ATP luminescence, 48 h. Potency, µM (doses to about 46.1 µM), inactives show at the highest dose activity, negative = less viability, usual class: cytotoxic. 1.6% of 360,000 active;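 note: NT is the 2HG producing partner of a matched IDH1 knockdown line; potency is the fitted concentration of half-maximal effect; 0% = DMSO-treated cells and -100% = media-only wells without cells; nearly all actives have a fitted effect of over 55% in size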
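HT-1080-NT; 750 cells/well; 5% FBS RPMI; 48 h compound, 37 degrees C; CellTiter-Glo luminescence; curve fitting and curve-class assignment.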
ELG1 DNA repair: qHTS screen for small molecules that inhibit ELG1-dependent DNA repair in human embryonic kidney (HEK293T) cells expressing luciferase-tagged ELG1; Potency, µM (series often up to 46.1 µM), for inactives: top-dose activity change, negative = inhibition, most hits filed as inhibitors; 2.3% of 330,000 active; HEK293T ELG1-luciferase reporter, luminescence, 16 h; DNA damage induced by 5-fluorouridine; note: potency is the fitted concentration of half-maximal effect; nearly all actives have a fitted effect of over 55% in size
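Luminescence from the luciferase reporter, measured 30 min after ONE-Glo reagent at room temperature, was the read-out. Beforehand, 2,000 cells per well were exposed for 16 hr at 37 °C to 5-fluorouridine together with compound or vehicle.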
HT1080 IDH1KD tx: qHTS for induction of synthetic lethality in tumor cells producing 2HG: qHTS for the HT-1080-IDH1KD cell line | HT-1080 IDH1 knockdown viability, ATP luminescence, 48 h | Potency, µM (doses to about 46.1 µM), inactives show at the highest dose activity, negative = toxicity, usual class: cytotoxic | 2% of 360,000 active;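 note: potency is the fitted concentration of half-maximal effect; 0% = DMSO wells and -100% = cell-free medium wells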
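Knockdown cells (IDH1KD HT-1080) received compounds 2 h after plating at 750 cells/well and were kept 48 h at 37 °C in 5% FBS RPMI. A CellTiter-Glo luminescence read gave % activity for curve fitting.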
* hit, by the source's call; u = inconclusive; x = no result shown. Sampled rows, rich in hits. Any-hit rate of the full collection: about 19%. Unless noted, calls come from the whole dose curve; as a rule, active = well fitted curve in the direction sought with a large enough effect; inconclusive = small, poorly fitted or top-dose-only effect, or another doubt; inactive = no such curve, though single readings can be large; an effect the other way counts as inactive or inconclusive. Unless noted, % is set by controls: 0 for no effect and ±100 for the full control effect.

SMILES	IL-1B inflam inh	DT40 TDP1 CPT	DT40 TDP1 no CPT	HT1080NT lethal	ELG1 DNA repair	HT1080 IDH1KD tx
Cc1ccc(CCNC(=O)CSCc2nc(-c3ccc(C)cc3)oc2C)cc1	x	-108%	u	x	x	x
CCN(CC)C(=O)C1CCN(c2ncnc3c2cnn3-c2ccc(C)cc2C)CC1	-13	u	21µM*	-11%	18%	-2%
Brc1cccc(-c2nn(-c3ccccc3)c3c2cnc2cc4c(cc23)OCO4)c1	x	-1%	-4%	x	x	x
CCCCCOC(=O)C1=C(C)NC(=O)NC1c1ccc2c(c1)OCO2 (stereo unspecified)	-54*	-13%	-30%	-15%	-6%	-7%
COc1cc(Nc2ccc(S(N)(=O)=O)cc2)c([N+](=O)[O-])nc1[N+](=O)[O-]	-3	16µM*	u	0%	u	5%
O=C(NCc1c(Cl)cccc1Oc1ccccc1)c1ccccc1	x	u	u	-18%	-16%	-22%
CCOC(=O)c1c(NC(=O)c2cc(Cl)ccc2Cl)sc2c1CCCC2	x	-8%	-7%	x	x	x
CCOc1ccccc1N1CC(c2nc3ccccc3n2CCCOc2ccccc2)CC1=O (stereo unspecified)	x	-24%	u	x	x	x
Cc1cc(N2CCN(C(=O)Oc3ccc([N+](=O)[O-])cc3)CC2)c2ccccc2n1	0	u	18µM*	u	x	u
O=S(=O)(c1ccc(Cl)cc1)c1nc(-c2ccco2)oc1N1CCOCC1	1	-5%	-7%	10%	-9%	3%
FC(F)Oc1ccc(-n2cc(-c3ccccc3)[n+]3c2CCCCC3)cc1	-23	5.2µM*	5.8µM*	-11%	16µM*	-5%
Cc1nc2ccc(NS(=O)(=O)c3ccccc3F)cc2s1	23	u	u	-20%	5%	0%
Fc1ccc(-c2nn(-c3ccccc3)cc2CNCc2ccccc2)cc1	-90*	u	u	21µM*	u	23µM*
FC(F)(F)Oc1ccccc1C(c1nnnn1Cc1ccccc1)N1CCN(C/C=C/c2ccccc2)CC1 (stereo unspecified)	-55*	u	u	-18%	x	-16%
COC(=O)c1ccc(N2CCN(C)CC2)c(NC(=O)c2ccc(-c3ccc(Cl)cc3)o2)c1	12	u	u	3%	-2%	-1%
Cc1c(C)n(Cc2ccccc2)c2ccc(C(=O)NCCCN3CCOCC3)cc12	-6	u	u	u	9%	u
CCOc1ccc(-c2c(C(=O)N/N=C/c3c[nH]c4ccccc34)nnn2-c2nonc2N)cc1	0	u	16µM*	-25%	u	-30%
Cc1cc2ccccc2n1-c1ccc(C(=O)N2CCC(C(=O)NCc3ccccc3Cl)CC2)s1	x	16µM*	-97%	x	x	x
CNCCCC1Sc2ccccc2Oc2ccccc21 (stereo unspecified)	-73*	u	15µM*	u	-7%	u
COc1ccc(-c2nn(-c3ccccc3)cc2C(=O)n2nnc3ccccc32)cc1	2	21µM*	-44%	0%	6%	-2%
Cc1ccc(CNC(=O)c2cc3c(s2)-c2c(C)cccc2OC3)cc1	x	-27%	u	x	x	x
